The text below walks through data of the supplement of paper PMC8699584.

By cell viability is commonly meant a read-out of living cells in per cent, often relative to untreated cells.

One test deals with Molm13. In words: cell viability relative to DMSO control (bortezomib = 0%); higher = less growth inhibition. To be noted: 10 nM; 72 h. The essentials:
(§1)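 Acute myeloid leukemia cells were plated at 1000 cells per well in 50 µL onto a 679-compound library of approved and investigational agents in 384-well plates and exposed to a single 10 nM dose for 72 h, in duplicate. Cell viability was measured by CellTiter-Glo luminescence on an EnVision reader. Readings were scaled to percentages by per-plate linear regression, with DMSO-treated cells set at 100% and positive-control-treated cells at 0%.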

Another test deals with Mv4-11. Described as above. To be noted: 10 nM; 72 h. The essentials: as §1

Counter-ions that a name gives are not always drawn. ± gives the standard deviation of the averaged measurements.

For `CC(C)=CCC[C@](C)(O[C@@H]1O[C@H](CO)[C@@H](O)[C@H](O)[C@H]1O)[C@H]1CC[C@]2(C)[C@@H]1[C@H](O)C[C@@H]1[C@@]3(C)CC[C@H](O)C(C)(C)[C@@H]3[C@@H](O[C@@H]3O[C@H](CO)[C@@H](O)[C@H](O)[C@H]3O[C@@H]3OC[C@@H](O)[C@H](O)[C@H]3O)C[C@]12C` [Notoginsenoside R1], the cell viability with Molm13 was 110 ± 13%; with Mv4-11, 105 ± 7.3%.

For the compound `CCc1cncnc1N1CCN(Cc2nc3ccc(C(F)(F)F)cc3[nH]2)CC1`, the cell viability with Molm13 amounted to 106 ± 32%; in the test on Mv4-11 it was 116 ± 7.7%.

Take `Cn1cc(-c2ccc3c(c2)CCN3C(=O)Cc2cccc(C(F)(F)F)c2)c2c(N)ncnc21`: the cell viability with Molm13 was 105 ± 4.7%; in the test with Mv4-11, 108 ± 18%.

As for `NC(=O)c1ccc(N(C(N)=O)c2c(F)cccc2F)nc1-c1ccc(F)cc1F`, the cell viability was found to be 93.7 ± 5.1% in the test on Molm13 and 98.7 ± 8.1% in the test on Mv4-11.

On to `NCC(=O)Nc1ccc(-n2nc(C(F)(F)F)cc2-c2ccc3c(ccc4ccccc43)c2)cc1`, for which the cell viability in the test with Molm13 was 114 ± 8.5%; in the test with Mv4-11 it was 101 ± 12%.

For the compound `COc1ccc2cc1Oc1ccc(cc1)C[C@H]1c3cc(c(OC)cc3CCN1C)Oc1c(O)c(OC)cc3c1[C@H](C2)N(C)CC3` [Fangchinoline], the cell viability amounted to 90.9 ± 1.6% in the test with Molm13 and 122 ± 9.6% in the test with Mv4-11.

Take `CCN1CCN(Cc2ccc(-c3cc4c(N[C@H](C)c5ccccc5)ncnc4[nH]3)cc2)CC1`: the cell viability in the test on Molm13 was determined as 100 ± 17%; with Mv4-11, 109 ± 18%.

Take `CC(C)=CCC[C@](C)(O[C@@H]1O[C@H](CO[C@@H]2O[C@H](CO)[C@@H](O)[C@H](O)[C@H]2O)[C@@H](O)[C@H](O)[C@H]1O)[C@H]1CC[C@]2(C)[C@@H]1[C@H](O)C[C@@H]1[C@@]3(C)CC[C@H](O[C@@H]4O[C@H](CO)[C@@H](O)[C@H](O)[C@H]4O)C(C)(C)[C@@H]3CC[C@]12C` [Gypenoside XVII]: the cell viability was found to be 95.8 ± 9.3% with Molm13 and 102 ± 7% in the test on Mv4-11.

`Nc1nccc(Oc2ccc(NC(=O)c3c[nH]cc(-c4ccc(F)cc4)c3=O)cc2F)c1Cl`: the cell viability in the test with Molm13 was found to be 60.9 ± 5.7%; with Mv4-11 it was 83.1 ± 3.7%.

As for `N#Cc1c(O)c2c(-c3ccc(-c4ccccc4O)cc3)csc2[nH]c1=O`, the cell viability in the test on Molm13 is 111 ± 27%; in the test with Mv4-11, 93.9 ± 14%.

For the compound `Cc1cc(N2CCOCC2)ccc1Nc1nc(NC2CCCCC2)c2[nH]cnc2n1`, the cell viability was found to be 119 ± 3.6% in the test with Molm13 and 108 ± 15% in the test on Mv4-11.

Turning to `O=c1ccc2ccc(O)c(O)c2o1` [Daphnetin], the cell viability turned out to be 100 ± 4.2% in the test on Molm13 and 109 ± 12% in the test on Mv4-11.

As to `Oc1ccc(Nc2nc(-c3ccc(Cl)cc3)cs2)cc1`, the results for the cell viability in the test on Molm13 and in the test with Mv4-11 were 99.73 ± 0.67% and 105.24 ± 0.067%, respectively.

As to `Cc1c(Cn2c(C)nc3c(C(=O)O)cc(N4CCOCC4)cc32)cccc1C(F)(F)F`, the values for the cell viability in the test with Molm13 and in the test on Mv4-11 were 102 ± 5.3% and 110 ± 17%, respectively.

Regarding `COc1cc2ncnc(Nc3ccc(O)cc3)c2cc1OC`, the cell viability is 116 ± 5% in the test with Molm13 and 102 ± 7.1% in the test with Mv4-11.

Turning to `CN1C(=O)C(c2c[nH]c3ccccc23)=C(c2c[nH]c3ccccc23)C1=O` [Bisindolylmaleimide V], the cell viability is 124 ± 11% in the test with Molm13 and 113 ± 9.1% in the test with Mv4-11.

As to `Cc1oncc1C(=O)Nc1ccc(C(F)(F)F)cc1` [Leflunomide], the cell viability in the test with Molm13 worked out at 91.3 ± 23%; with Mv4-11 it was 118 ± 29%.

For `O=C(O)CN1C(=O)c2c(I)c(I)c(I)c(I)c2C1=O`, the cell viability in the test on Molm13 amounted to 126 ± 38%; in the test with Mv4-11, 107 ± 3.2%.

On to `O=C1c2cccc(O)c2C(=O)c2c(O)cccc21` [Antrapurol], for which the values for the cell viability in the test with Molm13 and with Mv4-11 were 112 ± 7.6% and 109 ± 3.2%, respectively.

In the case of `C[C@@H]1O[C@@H](O[C@@H]2[C@@H](O)[C@H](OCCc3ccc(O)c(O)c3)O[C@H](CO)[C@H]2OC(=O)/C=C/c2ccc(O)c(O)c2)[C@H](O)[C@H](O)[C@H]1O` [Verbascoside], the cell viability with Molm13 amounted to 89.4 ± 1.9%; in the test on Mv4-11, 91.6 ± 5.3%.

Take `Cc1cccc(CC(=O)N2CCc3c2ccc(-c2cn(C)c4ncnc(N)c24)c3F)n1`: the cell viability in the test with Molm13 came out at 114 ± 3.6%; in the test on Mv4-11 it was 119 ± 22%.

Take `CC(C)c1cnn2c(NCc3ccccc3)cc(NCCCCCCN)nc12`: the cell viability worked out at 105 ± 20% in the test on Molm13 and 84 ± 18% with Mv4-11.

With `CCN(CC)CCNC(=O)c1c(C)[nH]c(/C=C2\C(=O)Nc3ccc(F)cc32)c1C` [Sunitinib (malate)], the cell viability in the test with Molm13 was 50.3 ± 5.7%; with Mv4-11 it was 63.4 ± 1.2%.

For `Cn1cc(C2=C(c3cn(CCCSC(=N)N)c4ccccc34)C(=O)NC2=O)c2ccccc21` [Ro 31-8220 Mesylate], the results for the cell viability in the test on Molm13 and in the test on Mv4-11 were 108 ± 2.3% and 102 ± 4%, respectively.

Turning to `CCOC(=O)c1cnc2ccc(-c3cncc(NS(=O)(=O)c4ccccc4)c3)cn12`, the cell viability in the test with Molm13 turned out to be 99.7 ± 8.9%; with Mv4-11, 103 ± 14%.

`N#C/C(=C(/N)Sc1ccc(N)cc1)c1ccccc1C(F)(F)F`: the cell viability with Molm13 turned out to be 108 ± 28%; in the test on Mv4-11, 110 ± 8.3%.

On to `CCCCCCCCCCCCc1ccc(S(=O)(=O)Nc2nncs2)cc1`, for which the cell viability in the test with Molm13 is 108 ± 3%; with Mv4-11, 100 ± 2%.

In the case of `O=C1NC(=O)C(c2c[nH]c3ccccc23)=C1c1c[nH]c2ccccc12` [Bisindolylmaleimide IV], the cell viability in the test on Molm13 was 105 ± 5.2%; with Mv4-11, 100 ± 2.6%.

For `COc1ccc(S(=O)(=O)N(C(C)=O)c2ccccc2/C=C/c2cc[n+]([O-])cc2)cc1`, the values for the cell viability in the test on Molm13 and in the test on Mv4-11 were 98.3 ± 18% and 104 ± 27%, respectively.

For the compound `Cc1c(CN2CCN(C(=O)[C@H](C)O)CC2)sc2c(N3CCOCC3)nc(-c3cnc(N)nc3)nc12` [Apitolisib (GDC-0980, RG7422)], the figures for the cell viability in the test with Molm13 and in the test on Mv4-11 were 108 ± 2.2% and 104 ± 14%, respectively.

For the compound `COc1cc(N2CCC(N3CCN(C)CC3)CC2)ccc1Nc1ncc(Cl)c(Nc2ccccc2P(C)(C)=O)n1` [Brigatinib], the figures for the cell viability in the test on Molm13 and with Mv4-11 were 115 ± 41% and 108 ± 28%, respectively.

`CC[C@H](CO)Nc1nc(NCc2ccccc2)c2ncn(C(C)C)c2n1` [(R)-Roscovitine]: the cell viability was determined as 105 ± 9.1% in the test on Molm13 and 103 ± 15% in the test with Mv4-11.

Turning to `Cc1ccc(-n2nc(C(C)(C)C)cc2NC(=O)Nc2ccc(OCCN3CCOCC3)c3ccccc23)cc1` [Doramapimod], the cell viability in the test on Molm13 worked out at 95.877 ± 0.081%; in the test with Mv4-11 it was 98.1 ± 1.1%.
